Laboratory results: ChEMBL document CHEMBL1961873, “Compounds: GSK PKIS; Assays: Nanosyn kinase panel” (2012)

Experiments:
[1] = target: T1, Tyrosine-protein kinase receptor TYRO3 (Homo sapiens) (UniProt Q06418); conditions: at 1 µM
T1 sequence (whole entry): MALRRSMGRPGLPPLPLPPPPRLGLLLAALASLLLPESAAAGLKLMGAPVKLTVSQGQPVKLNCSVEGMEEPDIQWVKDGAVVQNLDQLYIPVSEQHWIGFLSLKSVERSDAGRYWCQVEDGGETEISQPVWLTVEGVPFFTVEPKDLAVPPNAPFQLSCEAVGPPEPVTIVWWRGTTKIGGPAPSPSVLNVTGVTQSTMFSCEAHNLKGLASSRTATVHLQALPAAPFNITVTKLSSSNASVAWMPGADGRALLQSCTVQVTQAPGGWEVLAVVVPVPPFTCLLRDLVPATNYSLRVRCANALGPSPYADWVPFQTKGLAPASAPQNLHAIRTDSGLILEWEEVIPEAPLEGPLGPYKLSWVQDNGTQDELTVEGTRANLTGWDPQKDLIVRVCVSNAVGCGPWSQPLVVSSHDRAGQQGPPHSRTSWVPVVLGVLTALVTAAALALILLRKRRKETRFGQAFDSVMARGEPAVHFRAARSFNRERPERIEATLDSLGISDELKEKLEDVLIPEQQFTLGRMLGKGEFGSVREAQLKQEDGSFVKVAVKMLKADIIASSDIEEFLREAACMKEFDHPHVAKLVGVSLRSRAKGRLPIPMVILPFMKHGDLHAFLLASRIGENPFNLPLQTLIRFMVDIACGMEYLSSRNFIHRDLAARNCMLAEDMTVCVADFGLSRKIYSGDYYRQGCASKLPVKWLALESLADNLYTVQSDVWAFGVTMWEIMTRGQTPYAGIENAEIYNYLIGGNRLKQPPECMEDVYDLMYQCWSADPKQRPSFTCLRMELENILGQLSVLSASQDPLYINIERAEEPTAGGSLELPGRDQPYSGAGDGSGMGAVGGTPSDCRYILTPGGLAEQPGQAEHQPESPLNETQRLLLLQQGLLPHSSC

[2] = target: Tyrosine-protein kinase Yes (Homo sapiens) (UniProt P07947); conditions: at 0.1 µM
[3] = target: Tyrosine-protein kinase Yes (Homo sapiens) (UniProt P07947); conditions: at 1 µM
[4] = target: T2, Tyrosine-protein kinase ZAP-70 (Homo sapiens) (UniProt P43403); conditions: at 0.1 µM
T2 sequence (whole entry): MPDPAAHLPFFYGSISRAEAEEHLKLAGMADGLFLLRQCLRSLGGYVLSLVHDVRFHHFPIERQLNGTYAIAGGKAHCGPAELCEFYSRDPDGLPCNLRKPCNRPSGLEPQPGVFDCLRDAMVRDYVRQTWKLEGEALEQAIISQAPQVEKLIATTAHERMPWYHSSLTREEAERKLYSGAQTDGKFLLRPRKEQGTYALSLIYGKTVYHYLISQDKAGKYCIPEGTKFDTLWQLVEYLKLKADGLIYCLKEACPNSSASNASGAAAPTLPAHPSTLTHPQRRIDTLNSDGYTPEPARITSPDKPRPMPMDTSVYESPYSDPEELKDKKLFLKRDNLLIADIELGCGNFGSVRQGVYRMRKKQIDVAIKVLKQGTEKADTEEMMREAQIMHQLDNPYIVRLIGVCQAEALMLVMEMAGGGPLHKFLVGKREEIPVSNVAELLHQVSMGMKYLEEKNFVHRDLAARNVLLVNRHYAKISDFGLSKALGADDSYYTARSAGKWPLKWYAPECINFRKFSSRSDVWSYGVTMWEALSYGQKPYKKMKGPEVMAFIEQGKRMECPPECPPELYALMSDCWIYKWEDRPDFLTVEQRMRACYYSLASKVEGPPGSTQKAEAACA

[5] = target: T2, Tyrosine-protein kinase ZAP-70 (Homo sapiens); conditions: at 1 µM
[6] = target: Serine/threonine-protein kinase B-raf (Homo sapiens) (UniProt P15056); conditions: at 0.1 µM
[7] = target: Serine/threonine-protein kinase B-raf (Homo sapiens) (UniProt P15056); conditions: at 1 µM
[8] = tested on: Serine/threonine-protein kinase B-raf (Homo sapiens), P15056 [V600E]; conditions: at 0.1 µM
[9] = tested on: Serine/threonine-protein kinase B-raf (Homo sapiens), P15056 [V600E]; conditions: at 1 µM
[10] = target: RAF proto-oncogene serine/threonine-protein kinase (Homo sapiens) (UniProt P04049); conditions: at 0.1 µM
[11] = target: RAF proto-oncogene serine/threonine-protein kinase (Homo sapiens) (UniProt P04049); conditions: at 1 µM
[12] = target: T3, Interleukin-1 receptor-associated kinase 4 (Homo sapiens) (UniProt Q9NWZ3); conditions: at 0.1 µM
T3 sequence (whole entry): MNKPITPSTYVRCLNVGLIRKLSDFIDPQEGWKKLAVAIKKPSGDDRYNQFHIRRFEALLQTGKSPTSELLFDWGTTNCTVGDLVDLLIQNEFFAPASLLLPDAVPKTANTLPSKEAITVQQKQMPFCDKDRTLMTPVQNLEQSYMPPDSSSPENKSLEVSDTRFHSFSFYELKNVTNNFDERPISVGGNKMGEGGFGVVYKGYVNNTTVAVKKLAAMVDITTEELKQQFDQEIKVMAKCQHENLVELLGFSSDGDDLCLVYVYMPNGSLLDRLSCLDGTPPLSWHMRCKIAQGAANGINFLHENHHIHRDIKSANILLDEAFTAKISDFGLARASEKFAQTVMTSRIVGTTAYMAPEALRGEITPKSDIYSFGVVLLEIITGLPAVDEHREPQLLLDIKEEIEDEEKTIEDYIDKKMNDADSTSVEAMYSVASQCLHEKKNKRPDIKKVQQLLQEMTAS

[13] = target: T3, Interleukin-1 receptor-associated kinase 4 (Homo sapiens); conditions: at 1 µM
[14] = target: Leucine-rich repeat serine/threonine-protein kinase 2 (Homo sapiens) (UniProt Q5S007); conditions: at 0.1 µM
[15] = target: Leucine-rich repeat serine/threonine-protein kinase 2 (Homo sapiens) (UniProt Q5S007); conditions: at 1 µM
[16] = tested on: Leucine-rich repeat serine/threonine-protein kinase 2 (Homo sapiens), Q5S007 [G2019S]; conditions: at 0.1 µM
[17] = tested on: Leucine-rich repeat serine/threonine-protein kinase 2 (Homo sapiens), Q5S007 [G2019S]; conditions: at 1 µM

Sequence of Tyrosine-protein kinase Yes (Homo sapiens) (P07947 2-543 limits assumed): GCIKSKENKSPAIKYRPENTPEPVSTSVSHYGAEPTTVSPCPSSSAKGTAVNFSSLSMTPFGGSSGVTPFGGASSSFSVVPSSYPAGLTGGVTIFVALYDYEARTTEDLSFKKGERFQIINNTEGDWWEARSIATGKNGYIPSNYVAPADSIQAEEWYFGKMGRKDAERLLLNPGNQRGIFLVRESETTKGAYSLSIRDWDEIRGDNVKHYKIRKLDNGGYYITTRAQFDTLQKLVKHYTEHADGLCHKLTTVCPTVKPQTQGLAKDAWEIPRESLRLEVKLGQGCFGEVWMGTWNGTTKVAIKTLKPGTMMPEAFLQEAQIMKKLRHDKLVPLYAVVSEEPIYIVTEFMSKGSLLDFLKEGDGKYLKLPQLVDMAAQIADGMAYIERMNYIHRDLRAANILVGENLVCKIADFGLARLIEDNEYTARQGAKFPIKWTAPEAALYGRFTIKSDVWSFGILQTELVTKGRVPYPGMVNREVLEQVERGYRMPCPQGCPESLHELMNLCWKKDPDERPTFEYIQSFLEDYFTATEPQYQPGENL
Sequence of Leucine-rich repeat serine/threonine-protein kinase 2 (Homo sapiens), Q5S007 [G2019S] (Q5S007 whole entry G2019S): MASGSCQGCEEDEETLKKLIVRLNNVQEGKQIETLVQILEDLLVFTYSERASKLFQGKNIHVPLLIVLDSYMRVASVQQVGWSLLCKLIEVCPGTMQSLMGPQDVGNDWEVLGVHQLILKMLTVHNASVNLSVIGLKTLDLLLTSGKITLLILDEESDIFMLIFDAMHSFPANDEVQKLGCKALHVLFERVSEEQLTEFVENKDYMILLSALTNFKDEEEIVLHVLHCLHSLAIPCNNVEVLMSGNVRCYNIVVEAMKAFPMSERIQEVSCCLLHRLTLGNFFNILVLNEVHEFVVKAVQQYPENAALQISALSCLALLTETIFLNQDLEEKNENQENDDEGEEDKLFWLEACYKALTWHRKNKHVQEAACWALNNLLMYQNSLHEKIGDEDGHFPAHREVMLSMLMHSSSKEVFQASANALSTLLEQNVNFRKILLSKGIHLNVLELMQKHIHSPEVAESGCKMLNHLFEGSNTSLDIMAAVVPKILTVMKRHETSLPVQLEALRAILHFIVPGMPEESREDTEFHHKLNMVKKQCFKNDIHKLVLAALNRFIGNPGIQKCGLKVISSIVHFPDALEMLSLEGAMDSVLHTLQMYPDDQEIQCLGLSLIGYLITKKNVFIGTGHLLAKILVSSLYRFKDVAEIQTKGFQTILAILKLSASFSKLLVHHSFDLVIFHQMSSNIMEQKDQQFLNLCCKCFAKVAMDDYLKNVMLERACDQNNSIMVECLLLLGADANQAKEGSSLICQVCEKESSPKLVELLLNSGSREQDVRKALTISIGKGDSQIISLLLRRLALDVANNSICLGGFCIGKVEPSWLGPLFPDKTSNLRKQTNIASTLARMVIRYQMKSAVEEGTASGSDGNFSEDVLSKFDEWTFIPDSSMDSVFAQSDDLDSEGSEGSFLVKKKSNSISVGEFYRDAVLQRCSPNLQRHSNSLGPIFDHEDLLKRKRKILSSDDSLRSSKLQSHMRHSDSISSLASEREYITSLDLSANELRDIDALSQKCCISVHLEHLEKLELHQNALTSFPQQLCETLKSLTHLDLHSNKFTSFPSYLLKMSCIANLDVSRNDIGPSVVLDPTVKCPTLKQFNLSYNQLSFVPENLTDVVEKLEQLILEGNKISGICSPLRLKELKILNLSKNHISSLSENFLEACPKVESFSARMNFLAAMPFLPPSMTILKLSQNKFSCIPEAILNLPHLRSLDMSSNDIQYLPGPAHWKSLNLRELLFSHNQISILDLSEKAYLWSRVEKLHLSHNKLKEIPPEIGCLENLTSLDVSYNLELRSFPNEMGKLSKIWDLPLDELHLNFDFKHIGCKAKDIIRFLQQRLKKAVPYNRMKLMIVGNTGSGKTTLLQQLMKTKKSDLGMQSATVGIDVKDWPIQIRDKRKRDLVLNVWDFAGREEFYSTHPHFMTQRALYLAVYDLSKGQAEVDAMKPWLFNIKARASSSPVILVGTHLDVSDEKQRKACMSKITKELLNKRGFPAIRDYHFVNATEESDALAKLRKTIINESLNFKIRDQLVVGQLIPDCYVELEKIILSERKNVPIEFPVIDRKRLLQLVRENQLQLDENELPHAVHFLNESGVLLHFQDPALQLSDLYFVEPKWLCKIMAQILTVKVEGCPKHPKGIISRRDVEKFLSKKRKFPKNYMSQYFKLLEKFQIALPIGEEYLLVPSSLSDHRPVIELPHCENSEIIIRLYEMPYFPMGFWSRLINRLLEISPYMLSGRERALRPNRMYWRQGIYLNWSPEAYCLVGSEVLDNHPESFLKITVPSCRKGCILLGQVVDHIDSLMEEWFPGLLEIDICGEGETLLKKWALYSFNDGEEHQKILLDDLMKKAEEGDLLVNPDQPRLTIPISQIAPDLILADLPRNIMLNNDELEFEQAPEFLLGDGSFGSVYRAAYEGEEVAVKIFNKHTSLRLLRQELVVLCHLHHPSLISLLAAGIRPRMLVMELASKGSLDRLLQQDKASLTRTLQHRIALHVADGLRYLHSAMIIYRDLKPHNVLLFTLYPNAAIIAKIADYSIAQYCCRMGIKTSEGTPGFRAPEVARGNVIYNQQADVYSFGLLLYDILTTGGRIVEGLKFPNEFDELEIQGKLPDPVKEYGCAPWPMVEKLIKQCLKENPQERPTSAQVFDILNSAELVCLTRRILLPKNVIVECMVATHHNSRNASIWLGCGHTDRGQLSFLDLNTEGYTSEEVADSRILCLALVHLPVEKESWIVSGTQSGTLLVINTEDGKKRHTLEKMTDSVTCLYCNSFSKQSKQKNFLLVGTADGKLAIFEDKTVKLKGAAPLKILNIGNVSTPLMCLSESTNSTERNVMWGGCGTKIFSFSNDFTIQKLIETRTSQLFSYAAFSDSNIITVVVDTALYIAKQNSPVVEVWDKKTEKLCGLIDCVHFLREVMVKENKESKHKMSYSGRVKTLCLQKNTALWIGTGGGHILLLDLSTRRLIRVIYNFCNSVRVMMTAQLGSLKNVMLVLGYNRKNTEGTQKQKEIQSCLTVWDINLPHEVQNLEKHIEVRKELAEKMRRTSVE
Sequence of Leucine-rich repeat serine/threonine-protein kinase 2 (Homo sapiens) (Q5S007 whole entry): as the sequence (Q5S007 whole entry G2019S) above, with S2019G counted along it
Sequence of Serine/threonine-protein kinase B-raf (Homo sapiens), P15056 [V600E] (P15056 whole entry V600E): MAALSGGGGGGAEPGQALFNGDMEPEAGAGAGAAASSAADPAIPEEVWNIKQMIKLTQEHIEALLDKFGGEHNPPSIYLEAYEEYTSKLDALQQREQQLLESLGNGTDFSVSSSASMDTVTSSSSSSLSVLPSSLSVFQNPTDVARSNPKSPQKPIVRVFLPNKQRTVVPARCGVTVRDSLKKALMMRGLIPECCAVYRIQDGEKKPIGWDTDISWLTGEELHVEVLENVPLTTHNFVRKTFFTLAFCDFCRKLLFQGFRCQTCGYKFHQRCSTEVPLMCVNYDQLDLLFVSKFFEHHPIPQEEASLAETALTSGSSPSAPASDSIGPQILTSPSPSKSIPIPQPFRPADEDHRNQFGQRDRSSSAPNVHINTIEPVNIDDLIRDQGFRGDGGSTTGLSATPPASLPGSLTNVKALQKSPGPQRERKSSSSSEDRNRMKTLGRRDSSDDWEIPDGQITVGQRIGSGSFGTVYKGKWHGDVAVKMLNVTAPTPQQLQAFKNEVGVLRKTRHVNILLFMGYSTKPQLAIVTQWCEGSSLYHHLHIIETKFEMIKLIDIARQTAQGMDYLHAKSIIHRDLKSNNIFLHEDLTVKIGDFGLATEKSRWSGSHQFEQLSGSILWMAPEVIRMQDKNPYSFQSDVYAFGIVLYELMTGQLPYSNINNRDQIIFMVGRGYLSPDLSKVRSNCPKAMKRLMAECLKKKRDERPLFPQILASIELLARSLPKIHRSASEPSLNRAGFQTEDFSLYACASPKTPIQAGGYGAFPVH
Sequence of RAF proto-oncogene serine/threonine-protein kinase (Homo sapiens) (P04049 whole entry): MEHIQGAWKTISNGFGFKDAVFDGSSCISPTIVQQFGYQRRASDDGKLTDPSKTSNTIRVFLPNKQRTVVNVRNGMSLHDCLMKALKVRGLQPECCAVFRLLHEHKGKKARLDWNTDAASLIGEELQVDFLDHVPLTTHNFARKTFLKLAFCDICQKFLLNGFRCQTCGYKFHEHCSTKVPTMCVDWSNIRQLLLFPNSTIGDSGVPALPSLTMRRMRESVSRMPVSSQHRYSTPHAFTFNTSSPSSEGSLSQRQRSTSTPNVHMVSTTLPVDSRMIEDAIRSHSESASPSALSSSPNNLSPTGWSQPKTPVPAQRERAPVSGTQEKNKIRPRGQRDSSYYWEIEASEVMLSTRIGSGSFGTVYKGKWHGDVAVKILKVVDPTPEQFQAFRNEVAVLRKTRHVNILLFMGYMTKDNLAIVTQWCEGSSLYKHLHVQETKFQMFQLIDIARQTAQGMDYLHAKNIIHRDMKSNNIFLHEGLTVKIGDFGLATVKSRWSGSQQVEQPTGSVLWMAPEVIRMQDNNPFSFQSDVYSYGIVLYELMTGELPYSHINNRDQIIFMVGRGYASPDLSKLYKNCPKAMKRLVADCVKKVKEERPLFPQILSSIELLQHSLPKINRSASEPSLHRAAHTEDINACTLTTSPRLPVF
Sequence of Serine/threonine-protein kinase B-raf (Homo sapiens) (P15056 whole entry): as the sequence (P15056 whole entry V600E) above, with E600V counted along it

| Structure (SMILES) | inhibition [1] | inhibition [2] | inhibition [3] | inhibition [4] | inhibition [5] | inhibition [6] | inhibition [7] | inhibition [8] | inhibition [9] | inhibition [10] | inhibition [11] | inhibition [12] | inhibition [13] | inhibition [14] | inhibition [15] | inhibition [16] | inhibition [17] |
| --- | --- | --- | --- | --- | --- | --- | --- | --- | --- | --- | --- | --- | --- | --- | --- | --- | --- |
| CCS(=O)(=O)c1ccc(OC)c(Nc2ncc(-c3cccc(OC)c3)o2)c1 | 40.6% | 34.5% | 80.2% | -1.53% | -2.95% | 1.82% | 5.54% | 1.52% | 4.88% | 5.24% | -3.45% | -4.04% | 2.08% | 5.57% | 20.2% | 7.7% | 42.6% |
| Nc1ccc(C#Cc2cncnc2Nc2ccc(OCc3cccc(F)c3)c(Cl)c2)cc1 | 3.64% | 1.94% | 8.1% | -0.01% | -1.74% | 4.78% | 3.99% | 4.21% | 3.42% | -3.06% | -1.01% | 0.78% | 1.25% | 2.69% | 2.94% | 3.21% | 3.62% |
| Cc1ccc(Nc2ccnc(Nc3cccc(C(N)=O)c3)n2)cc1O | 55% | 33.5% | 78.5% | -1.9% | 6.83% | 6.53% | 10.4% | 5.95% | 8.26% | 6.98% | 4.38% | -2.94% | 6.55% | 0.74% | 9.44% | 2.08% | 26.1% |
| N#Cc1cccc(Nc2nccc(-c3cnn4ncccc34)n2)c1 | 47.8% | 5.64% | 37% | 3.19% | 13.3% | 19.5% | 65.2% | 18.8% | 65% | -0.47% | 0.47% | 4.11% | 15.1% | 4.57% | 19.8% | 7.72% | 40.4% |
| NS(=O)(=O)c1cccc(-c2cc3ccncc3cc2OCc2ccccc2)c1 | 3.23% | 0.88% | 2.73% | 2.48% | 4.15% | 6.76% | 6.57% | 5.8% | 5.78% | 2.97% | 0.71% | 1.17% | 2.26% | 4.42% | 8.85% | 4.16% | 8.74% |
| COc1cc(/C=N/Nc2ncnc3c2cnn3C(C)C)ccc1O | 25.9% | 11.9% | 50.8% | 1.87% | 4.45% | 2.16% | 2.26% | 2.21% | 1.64% | 9.62% | 1.93% | 1.12% | 2.71% | 2.81% | 7.64% | 4.77% | 19.1% |
| Cc1ccc(NC(=O)CC2CC2)cc1-c1ccc(C(=O)NCC2CC2)cc1 | 4.65% | 1.53% | 2.46% | -0.2% | 2.11% | 4.43% | 6.22% | 4.33% | 4.96% | 3.39% | 2.03% | -2.97% | 2.2% | 2.09% | 7.62% | 3.23% | 6.82% |
| Nc1nccc(-c2c(-c3ccc(F)cc3)nn3cc(C(F)(F)F)ccc23)n1 | 1.24% | 0.91% | 1.92% | -0.68% | -1.16% | 0.06% | 0.3% | 0.14% | -0.28% | -3.59% | -7.59% | 0.57% | 0.46% | 6.4% | 7.9% | 6.54% | 5.03% |
| COc1cccc(-n2ncc3c(N/N=C/c4ccc(C)cc4)ncnc32)c1 | 4.49% | 4.03% | 13.8% | 3.63% | 11% | 7.21% | 11.2% | 4.78% | 6.08% | 7.72% | 0.4% | 2.16% | 4.05% | 10.2% | 18.8% | 11.3% | 27.9% |
| Nc1nccc(-c2c(-c3ccc(F)cc3)ncn2CCCN2CCOCC2)n1 | 5.61% | 2.87% | 9.05% | -2.08% | 1.23% | 5.83% | 6.07% | 6.08% | 7.12% | 11.6% | 2.86% | 3.35% | 2.13% | 1.92% | 1.82% | 2.45% | 2.14% |
| C[C@@H](Oc1cc(-n2cnc3ccc(OCC4CCN(C)CC4)cc32)sc1C(N)=O)c1ccccc1C(F)(F)F | 6.92% | 4.36% | 13.2% | -2.7% | -1.19% | -0.94% | -2.8% | -0.73% | 0.84% | 12.6% | 1.99% | 0.42% | 9.77% | 6.53% | 26.4% | 7.39% | 31% |
| CCS(=O)(=O)c1ccc(OC)c(Nc2nccc(N(C)c3ccc4c(C)n[nH]c4c3)n2)c1 | 7.2% | 29.3% | 73.9% | 0.81% | 2.48% | 6.4% | 8.1% | 5.33% | 5.98% | 1.8% | 3.08% | 1.47% | 1.99% | 5.36% | 22.5% | 8.48% | 27.3% |
| NC(=O)c1cccc(Nc2nccc(Nc3cccc(F)c3)n2)c1 | 57% | 4.5% | 22.5% | -0.99% | 4.21% | 0.82% | 3.59% | 1.61% | 3.25% | 0.33% | -1.43% | 0.1% | 2.52% | -0.11% | 10% | 1.9% | 18.2% |
| CCCN1CCCC(c2ccc(Nc3nc(Nc4cc(F)ccc4C(N)=O)c4cc[nH]c4n3)c(OC)c2)C1 (stereo not given) | 7.19% | 5.09% | 9.04% | 7.83% | 28.7% | 11.6% | 40.1% | 11.2% | 35.5% | 1.24% | -4.64% | 3.05% | 3.34% | 86.9% | 88.3% | 80.5% | 83.5% |
| COc1cc2ncnc(Nc3ccc4c(cnn4Cc4ccccc4)c3)c2cc1OC | 12.6% | 39.4% | 79.9% | -3.74% | 2.96% | 3.75% | 3.3% | 2.5% | 1.8% | 0.11% | -1.93% | 0.58% | 1.32% | 3.78% | 14.3% | 6.86% | 13.8% |
